Source: PubChem BioAssay
OTUD3 inh – inhibitors of human OTUD3 deubiquitinase | hit rate 0.7% among 47,000 | purified OTUD3, Ub-rhodamine fluorescence, 2 h | OTU domain-containing protein 3 (Homo sapiens), Q5T2D3 | inhibition, % at 25 µM | AID 1645858, 2021
USP30 block – inhibitors of human USP30 deubiquitinase; Ubiquitin carboxyl-terminal hydrolase 30 (Homo sapiens), Q70CQ3; AID 1645860, 2021; hit rate 5.3% among 47,000; inhibition, % at 25 µM; purified USP30, Ub-rhodamine cleavage fluorescence
USP28 block – inhibitors of human USP28 deubiquitinase | Ubiquitin carboxyl-terminal hydrolase 28 (Homo sapiens), Q96RU2 | purified USP28, Ub-rhodamine cleavage fluorescence, 30 min | inhibition, % at 25 µM | hit rate 3% among 47,000 | AID 1645857, 2021
USP17 inh – inhibitors of human USP17 deubiquitinase; Ubiquitin carboxyl-terminal hydrolase 17-like protein 5 (Homo sapiens), A8MUK1; inhibition, % at 50 µM; hit rate 6.5% among 47,000; purified USP17, Ub-rhodamine cleavage fluorescence, 3 h; AID 1645855, 2021
Starred values were filed as active, the others as inactive; i = inactive; . = no result shown. In the library only some 12% were active in any assay of this set; here they are far more common. No stated cut-off is given here; in the data, active means inhibition above about 30%; inactive means the rest.

SMILES	OTUD3 inh	USP30 block	USP28 block	USP17 inh
O=S(=O)(c1cc(F)cc(F)c1)N1CCCn2c(nc3ccccc32)C1	9	38*	0	32*
CCc1ccc(NC(=O)CSc2nnnn2-c2cccnc2)cc1	13	12	31*	-5
CCCn1c(=O)c2nscc2n(CC(=O)N2CCN(c3ccccc3)CC2)c1=O	-1	.	.	-15
CC(C)(C)C(=O)C1C2C(=O)N(c3ccc4c(c3)OCO4)C(=O)C2C2c3ccccc3C=CN12 (centres undefined)	55*	-17	64*	69*
O=C(Nc1ccc(OCc2ccccc2)cc1)Nc1ccccc1N1CCOCC1	13	22	18	5
CCCOc1ccc(C2CN3C(=O)CN(Cc4ccco4)C(=O)[C@]3(C)c3[nH]c4ccccc4c32)cc1OC (some centres undefined)	8	10	3	1
Cc1cc(NC(=O)Cn2c(=O)n(CCCCC(=O)NCc3ccco3)c(=O)c3ccccc32)ccc1Br	18	5	0	64*
CCCCCCCc1cc(OC(=O)c2c(CCCCCCC)cc(O)cc2O[C@@H]2O[C@H](CO)[C@@H](O)[C@H](O)[C@H]2O)cc(O)c1C(=O)O	102*	110*	102*	102*
CCCCNc1ncnc2c1sc1nc(CCCC)c3c(c12)CC(C)(C)OC3	2	14	-4	45*
O=C(Nc1ccc(F)cc1)N1C[C@H]2C[C@H]3[C@](C1)(CN(Cc1cccnc1)S3(=O)=O)O2	-13	-11	-23	-6
COc1ccc(NC(=O)C2CCCN(S(=O)(=O)N3CCCCCC3)C2)cc1 (centres undefined)	14	6	16	51*
O=C(Nc1ccncc1)c1nn(-c2ccc(F)cc2)c2c1CCCCC2	-5	9	20	-11
COc1ccc(CCn2c(-c3ccccc3C)nc3c(c(=O)c4ccccc4n3C)c2=O)cc1	9	6	5	.
COc1ccc2c(CCNC(=O)CSc3nnnn3-c3ccc(C)cc3C)c[nH]c2c1	-7	-36	-3	25
CC(=O)N1CCc2cc(S(=O)(=O)NCCC(=O)NCCc3ccc(C)cc3)ccc21	6	21	4	1
O=C(N[C@@H]1C[C@@H](Oc2cccc(F)c2)[C@H](O)[C@H]1N1CCOCC1)c1ncc[nH]1	0	0	-7	.
Cc1nc2cc(C(=O)NCc3ccccc3N3CCOCC3)ccc2n1C	-1	-3	-1	-1
O=C(Nc1ccc(CN2CCOCC2)cc1)c1cccc([N+](=O)[O-])c1	0	-3	0	-32
O=C(COc1ccc(Cl)cc1Cl)Nc1ccc2sccc2c1	-3	46*	0	41*
COC(=O)c1ccccc1NC(=O)CSc1ncnc2c1oc1ccccc12	10	33*	-4	13
CCOc1ccc(CCNC(=O)CCC(=O)Nc2ccc3nc(N4CCN(C)CC4)cc(C)c3c2)cc1OCC	10	54*	11	28
N#Cc1c2n(c(=O)n(CC(=O)N(C3CC3)C3CCS(=O)(=O)C3)c1=O)CCC2 (centres undefined)	-131	i	-147	-133
COc1ccc(-c2nc(CNC(=O)c3ccccc3C)cs2)cc1	-5	9	1	20
COc1ccc(Cn2c(Oc3ccccc3C)nc3c2c(=O)n(C)c(=O)n3C)cc1	20	32*	13	27
COc1ccc(/C=C2\CSc3sccc3C2=O)cc1	11	21	50*	20
SMILES	OTUD3 inh	USP30 block	USP28 block	USP17 inh
COc1ccc(C(=O)Nc2cccc(-c3csc(C)n3)c2)cc1OC	-16	-7	46*	-10
Cc1ccc(F)cc1NC(=O)c1cc(C2CC2)n2nccc2n1	-9	-8	-5	-12
Cc1ccc(NC(=O)CSc2nc(C)nc3c2oc2ccccc23)c(C)c1	8	32*	8	26
CC1Oc2ccc(NC(=O)c3cccc(S(=O)(=O)N4CCc5ccccc5C4)c3)cc2NC1=O (centres undefined)	-6	-14	10	31*
O=C(C1CCN(c2nc3ccc(Cl)cc3[nH]2)CC1)N1CCN(c2ccccn2)CC1	-5	-6	-6	-21
CN(Cc1ccccc1F)C(=O)c1nc(-c2ccccc2)n(-c2ccccc2)n1	22	47*	21	25
C=C1CCC[C@]2(C)C[C@H]3OC(=O)C(CN4CCCCC4CC)[C@H]3CC12 (some centres undefined)	0	40*	-1	-1
Fc1cccc(Cn2cc(-c3noc(-c4cccnc4)n3)nn2)c1	-2	-5	-3	63*
CCOc1ccc2[nH]c3c(=O)n(CCCN4CCOCC4)cnc3c2c1	-12	-14	-15	-22
O=C(OCc1c(F)cccc1Cl)c1c2c(nc3ccccc13)CCC2	25	25	34*	44*
CC(Oc1ccc(F)cc1)C(=O)Nc1ccc2nsnc2c1 (centres undefined)	-4	-2	25	34*
O=C(NCc1cn2cc(Cl)ccc2n1)c1ccccc1F	1	12	9	7
COCCN1CCS(=O)(=O)c2c(Cl)c(F)nc(Oc3ccc(OC)cc3)c21	3	-7	-10	0
C[C@H]1[C@H](C)CCC23CC[C@]4(C)[C@@](C=CC5[C@@]6(C)CC[C@H](O)C(C)(C)[C@@H]6CC[C@]54C)(OC2=O)[C@H]13 (some centres undefined)	32*	56*	38*	50*
CN(C(=O)c1cnccn1)[C@H]1CC[C@@]2(C)C[C@H](c3ccccc3)C[C@](C)(O2)[C@@H]1O	0	2	-2	0
Cc1cccnc1C(=O)N1C[C@@H]2CC[C@H](Oc3ccccc3F)[C@@H]2C1	4	-1	8	1
O=C(NC1CCCC1)C(c1ccc(Cl)cc1)N(Cc1ccccc1F)C(=O)c1ccco1 (centres undefined)	17	37*	2	19
CCCCCn1c(SCC(=O)CC(=O)OCC)nc2cc(C(=O)NCc3ccco3)ccc2c1=O	-6	-101	-27	34*
C#CCOc1cccc(CN2CCC3(CC2)OCCc2cnc(C)nc23)c1	-10	-17	-11	-13
CCCCCC1OC(=O)c2c(C)cccc2Oc2ccc(O)c(C=O)c2/C=C/C1O (centres undefined)	45*	73*	53*	81*
CC(C)N1C[C@@H]2C[C@H](NC(=O)NC3CCOCC3)CN2Cc2ccccc21	-65	-274	-84	-82
CC(C)c1ccc(/C=C/C(=O)N2CCc3ccccc3C2)cc1	27	36*	29	54*
O=C(NCc1ccc2c(c1)OCO2)c1cc(-c2cc(Cl)ccc2O)n[nH]1	7	77*	26	28
C/C=C/C=C/[C@@H]1Cc2cc(O)cc(O)c2O1	87*	82*	91*	97*
COc1cccc(CNCc2nc(NCc3cccc(OC)c3)c3c(C)c(C)sc3n2)c1	15	42*	37*	16
Cn1nc(-c2ccccc2)c(COC(=O)c2ccc([N+](=O)[O-])cc2)c1Cl	18	11	-3	60*
COc1cccc(C2CC(c3ccccc3)=NC3(CCN(C)CC3)N2)c1O (centres undefined)	-11	-16	-7	-3
